Screening data deposited in PubChem by National Center for Advancing Translational Sciences (NCATS).
Most compounds without a hit are left out; they make up all but 14% or so of the library.
Pf growth 48h: inhibits P. falciparum growth in the first generation, 48 h | P. falciparum luciferase growth in erythrocytes, 48 h | 5.9% of 310,000 active | AID 504832 | Potency, µM (titrated, usually from 28.7 µM), without a hit: at the highest dose activity change, negative = inhibition, most hits filed as inhibitors; note: potency is the fitted concentration of half-maximal effect
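Parasite viability was followed by luminescence of a genomically integrated firefly luciferase. Cultures held 0.1% parasitemia at 2% hematocrit (final), incubated under 5% CO2 at 37 C.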
Pf growth 96h: P. falciparum growth inhibition at 96 hours; P. falciparum luciferase reporter growth, 96 h; Potency, µM (highest dose often 28.7 µM), for inactives: at the top dose activity change, negative = inhibition, actives largely listed as inhibitors; 6.9% of 320,000 active; AID 504834; note: potency is the fitted concentration of half-maximal effect
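Two parasite generations (96 h, 37 C, 5% CO2) of compound exposure in infected erythrocytes (0.05% parasitemia, 2% hematocrit). Luciferase-reporter P. falciparum; decreased luminescence indicates inhibited growth, aimed at apicoplast-acting delayed death.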
Sm TGR inh: inhibitors of Schistosoma mansoni thioredoxin glutathione reductase; Q962Y6; purified TGR, DTNB reduction, TNB absorbance 405 nm; Potency, µM (top dose mostly 114 µM), inactives show at the top dose activity change, negative = inhibition, most hits filed as inhibitors; 3% of 360,000 active; AID 485364; note: potency is the fitted concentration of half-maximal effect; nearly all actives have a fitted effect of over 60% in size
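Kinetic colorimetric format: TGR-catalysed, NADPH-driven DTNB reduction monitored via TNB absorbance. Enzyme dispensed at 20 nM; compound exposure 15 min at room temperature before reaction start.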
HCMV antiviral: blocks human cytomegalovirus replication | HFF cells, HCMV-luciferase reporter, 72 h; stronger effect = lower value | activity change, negative = inhibition, % at 57.5 µM | 4.5% of 410,000 active | AID 1259415; in the data active = activity change below about -60%; inconclusive = no clear call, values can overlap the other calls; inactive = above about -39%
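Human foreskin fibroblasts infected with luciferase-reporter HCMV at MOI 1 PFU/cell, compounds at two doses. Luciferase measured 72 h post infection; normalized to buffer-only basal and Salinomycin (10uM) controls.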
FBPA Giardia inh: inhibitors of Giardia lamblia fructose-1,6-bisphosphate aldolase | A8B2U2 | purified Giardia FBPA | Potency, µM (top dose mostly 59.6 µM), for inactives: at the top dose activity, negative = inhibition, usual class: inhibitors | 0.71% of 290,000 active | AID 2451; note: potency is the fitted concentration of half-maximal effect; nearly all actives have a fitted effect of over 55% in size
Target sequence (A8B2U2 whole entry, looked up): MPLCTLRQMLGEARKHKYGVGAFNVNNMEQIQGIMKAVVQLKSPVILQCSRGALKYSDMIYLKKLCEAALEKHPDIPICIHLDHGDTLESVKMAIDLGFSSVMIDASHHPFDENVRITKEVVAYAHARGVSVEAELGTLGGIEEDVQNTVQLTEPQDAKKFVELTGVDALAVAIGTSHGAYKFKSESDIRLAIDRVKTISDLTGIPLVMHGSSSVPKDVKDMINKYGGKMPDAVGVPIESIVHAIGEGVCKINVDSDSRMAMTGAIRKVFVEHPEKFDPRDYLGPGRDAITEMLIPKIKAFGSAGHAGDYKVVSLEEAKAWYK
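Giardia FBPA (40 nM reagent) was preincubated 10 min at RT with compound (up to 57.5 uM final), then substrate plus GAPDH/TPI/NAD/arsenate coupling system with diaphorase/resazurin was added; resorufin fluorescence (525/598 nm) was read after 20 min.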
Starred values were filed as active, the others as inactive; ? = inconclusive; / = not tested or not shown; [ ] = remark or other dose. Unless noted, calls come from the whole dose curve; as a rule, active = well fitted curve in the direction sought with a large enough effect; inconclusive = small, poorly fitted or top-dose-only effect, or another doubt; inactive = no such curve, though single readings can be large; an effect the other way counts as inactive or inconclusive. % is set by controls: 0 for no effect and ±100 for the full control effect.

SMILES | Pf growth 48h | Pf growth 96h | Sm TGR inh | HCMV antiviral | FBPA Giardia inh
Cc1cc(C)c(S(=O)(=O)NCc2cccnc2)c(C)c1 | 0% | 217% | 28% | 50 | -1%
Cc1sc2nc(CN3CCOCC3)nc(N3CCN(S(=O)(=O)c4ccccc4)CC3)c2c1C | 9.3µM* | ? | -7% | ? | /
O=C(/C=C/c1ccc(F)cc1)NC(=S)N1CCCCC1c1cccnc1 (centres undefined) | 4% | -7% | -3% | -11 | -7%
O=C(Nc1cccc2ncccc12)c1cc([N+](=O)[O-])ccc1Cl | 5%[0.00184 µM] | 12µM* | 0% | -88* | 4%
Cc1ccsc1/C=C1\C(=O)NC(=S)N(C)C1=O | 8% | -23% | 25µM* | -102* | -3%
Cc1ccc(C)c(Cn2c3ccccc3c3cnn(CC(=O)NCc4ccccc4)c(=O)c32)c1 | / | / | 0% | -3 | /
COc1ccc(C(=O)N2CCCCCC2)cc1OC1CCN(C(C)=O)CC1 | 37% | 10µM* | 0% | -78* | 1%
CC(C)CN(C(=O)COC(=O)c1cccc2ccccc12)c1c(N)n(Cc2ccccc2)c(=O)[nH]c1=O | ? | 1% | 10% | ? | /
O=C(COC(=O)/C=C/c1ccc2c(c1)OCO2)Nc1ccccc1 | 25% | 14% | -1% | -6 | 0%
Cc1ccccc1S(=O)(=O)Cc1ccc(C(=O)NC(C)c2ccccc2)o1 (centres undefined) | -14% | ? | -15% | -38 | 6%
c1ccc2sc(Sc3ncnc4sccc34)nc2c1 | 1.9µM* | 0.74µM* | -7% | 155 | -5%
COCCOc1cc(N(CC(=O)N(C)C)S(=O)(=O)c2ccccc2)c(Cl)cc1Cl | 4% | 12µM* | 24% | 8 | 1%
COc1cc(/C=C(\NC(=O)c2cc(OC)c(OC)c(OC)c2)C(=O)NC(C(=O)O)c2ccccc2)cc(OC)c1OC (centres undefined) | 0% | 13µM* | -25% | 44 | /
Cc1c(Cl)cccc1NC(=S)Nc1ccccn1 | 8% | ? | 0% | 30 | -1%
N#Cc1ccc(CS(=O)(=O)c2nnnn2C2CCCCC2)cc1 | / | / | / | / | 2%
COc1cc(Br)ccc1C1CC(=O)C(C)C(c2ccc(Br)cc2OC)N1 (centres undefined) | / | 24% | -7% | 4 | 10%
CCc1nn(-c2ccccc2)c2nc(-c3ccc(O)cc3)c3cc(OC)c(OC)cc3c12 | / | / | 6% | -5 | /
COc1ccc(-c2ccc3[nH]c4c(c3c2)CCN2C(=O)[C@@H]([C@H](C)O)[C@@H](N(C)C(=O)Nc3ccccc3)C[C@@H]42)cc1 | / | / | / | 4 | /
CC(OC(=O)c1ccccc1NCCO)C(=O)NC1CCCCC1C (centres undefined) | ? | -14% | 0% | -21 | /
Cc1ccccc1C(=O)NC(C(=O)Nc1nc2c(s1)CCCC2)C(C)C (centres undefined) | ? | 4.7µM* | -12% | -14 | -5%
CC1CC(C)CN(c2ncc3c(n2)CC(c2ccc(Cl)cc2)CC3=O)C1 (centres undefined) | 18% | / | -20% | 11 | 7%
c1csc(CCNc2ncnc3sc4c(c23)CCC4)c1 | / | ? | 5% | -89* | 5%
COc1ccc(N(C)C(=O)c2cc3c(s2)-c2ccccc2S(=O)(=O)C3)cc1 | 2.9µM* | ? | 3% | -12 | 2%
COc1ccc(NC(=S)N2CCN(C/C=C/c3ccccc3)CC2)cc1 | -20% | 21% | -4% | -65* | 0%
CCCCC(C(=O)NC(C)(C)C)N(Cc1ccccc1Cl)C(=O)c1snc(C(N)=O)c1N (centres undefined) | 10µM* | 86% | 4% | -1 | -1%
SMILES | Pf growth 48h | Pf growth 96h | Sm TGR inh | HCMV antiviral | FBPA Giardia inh
C/C(=N\NC(N)=S)c1cc(-c2ccccc2)c(-c2ccccc2)s1 | 9.3µM* | ? | 4% | -3 | 20%
COc1ccc(Br)cc1CNC(=O)C1CCCCN1S(=O)(=O)c1ccc(F)cc1 (centres undefined) | / | / | 6% | -23 | /
CC(=O)c1c(C)oc2ccc(N(C(=O)c3ccncc3)S(=O)(=O)c3ccc(C)cc3C)cc12 | / | / | 14% | -34 | /
COc1ccc(C(=O)N/N=C/c2ccc(OC)c(CN3CCN(c4ccc(F)cc4)CC3)c2)cc1 | 17% | 16% | -2% | 50 | 6%
CCNc1ccccc(C(=O)/C=C/c2ccc3c(c2)OCO3)c1=O | / | ? | 2.5µM* | -2 | ?
COc1ccc2c3c(c(=O)oc2c1)C1O[C@](c2ccsc2)(Cc2cc(C#N)ccc21)O3 | ? | 27%[5.75 µM] | 6.3µM* | / | -4%[12.9 µM]
CC(=O)c1c(C)[nH]c(C(=O)NCc2cccc(Cl)c2)c1C | -5% | 4% | -13% | -1 | 0%
CSCCC(NC(=O)C12CC3CC(CC(C3)C1)C2)C(=O)OCC(=O)c1ccc(C)cc1 (centres undefined) | -4% | 0.33µM* | 0% | 11 | 5%
Cc1cccc(N2CCN(C(=O)CN3C(=O)COc4ccc(S(=O)(=O)N5CCCC5)cc43)CC2C)c1 (centres undefined) | / | / | -20% | -20 | /
CCOC(=O)C1=Nc2cccc3c(O)ccc1c23 | / | / | / | 16 | /
COc1ccc(C(=O)N2CCC[C@@]3(CCN(c4ncccn4)C3)C2)cc1 | / | / | / | / | 3%
Cc1nc(N(C)C2CCCCC2)c2nnn(Cc3ccc(F)cc3)c2n1 | / | / | / | -34 | /
COc1cccc(CNC(=O)CCl)c1 | ? | 10µM* | ? | -17 | 7%
CCCC[C@H]1COCCS(=O)(=O)N1Cc1ccccc1F | 1% | 4% | -1% | -99* | -6%
C#CCOCCOCCOCCNc1nc(N2CCN(C(=O)[C@H](CCC(=O)O)n3cc(C(N)CC(C)C)nn3)CC2)nc(N2CCN(C(=O)[C@H](CCC(=O)O)n3cc(C(N)[C@H](C)CC)nn3)CC2)n1 (some centres undefined) | ? | -10% | 32µM* | / | -10%
Cc1ccc(NC(=O)C2=C(c3ccccc3)S(=O)(=O)CCS2(=O)=O)cc1 | 0% | 0% | 0.32µM* | -99* | -1%
CCN(c1cc(C)cc(C)c1)S(=O)(=O)c1nnc(NC(=O)c2ccccc2C)s1 | / | / | 7% | -35 | /
CC1(C(=O)NS(=O)(=O)c2ccc(F)cc2F)CCN1C(=O)C1CCCCC1 (centres undefined) | / | / | / | -10 | /
Cn1c(Cn2c(=O)sc3ccccc32)nnc1SCC(=O)N1CCc2ccccc21 | 5% | 5.2µM* | 5% | 26 | -2%
COc1ccc(-n2ccc(=O)c3c2CCCC3=O)cc1 | -4% | -18% | 0% | -26 | 0%
CCCCNC(=O)Nc1c(C(=O)OCC)[nH]c2ccccc12 | 6% | 8.3µM* | -5% | 53 | 2%
CN(C)c1ncc2nc(-c3ccc(Cl)cc3)c(=O)n(C)c2n1 | / | / | / | / | 7%
CC[C@]12c3[nH]c4ccc(OC)cc4c3CCN1C(=O)C(CC(=O)NCCCN(C)C)C[C@@H]2C(=O)N1CCN(C(=O)c2ccco2)CC1 (some centres undefined) | / | / | / | 17 | /
COCC(C)NCc1ccc(OC)c(Br)c1 (centres undefined) | -29% | 12µM* | -5% | -22 | -27%
COc1cc(CN2CCCCCC2)cc(OC)c1 | 7% | 1% | 100µM* | 35 | -26%
CN(C)c1ccc(-c2ccnc3c2CC(C)(C(=O)NCc2ccc(F)c(F)c2)O3)cc1 (centres undefined) | / | / | / | 12 | /
COc1cc(-c2noc(C)c2C#Cc2ccc(N)cc2)cc(OC)c1OC | 0% | ? | -15% | -19 | -3%
